Data as given in PubChem BioAssay AID504558 (Broad Institute, 2011).
Screen size: about 350,000 compounds; about 2,400 (0.69%) were called active. Rule as the data show it: active = inhibition above about 41%; inconclusive = no clear call, values can overlap the other calls; inactive = below that. The list comes from a sample in which actives are over-represented; it also holds similar structures and randomly drawn compounds.

test: EBV LMP1-driven NF-kappaB luciferase reporter inhibitors, primary screen, cell-based, luminescence, single point (AID 504558); conditions: LMP1-induced NF-kappaB luciferase reporter cells, at 12.5 µM, stronger effect = higher value;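 also: 0% = neutral control wells and 100% = reference inhibitor control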

Compound	inhibition
COc1ccc(-c2nc(-c3ccccc3)no2)c(OC)c1	67.3% (active)
CCNC(=S)NNC(=O)c1ccc2ncccc2c1	7.73% (inactive)
COc1ccc(-c2csc(Nc3cccc(C)n3)n2)cc1OC	56.6% (active)
Cc1ccc(CN(C)C[C@@H]2OCc3cnnn3CCCC(=O)N([C@@H](C)CO)C[C@H]2C)cc1	0.256% (inactive)
COc1ccc(-c2nnc(NC(=O)CS(=O)(=O)c3ccc(Cl)cc3)o2)c(OC)c1	-10.8% (inactive)
Cc1cc(Nc2ccc(Br)cc2)nc2ccccc12	-19.5% (inactive)
CC(C)CCC(=O)Nc1cc(S(=O)(=O)N2CCOCC2)ccc1N1CCCC1	0.721% (inactive)
Cc1ccc2cc(/C=N/Nc3ccc(C(=O)O)cc3)c(Cl)nc2c1	-63.4% (inactive)
Cc1ccc(C(=O)OCC(=O)NC2CCCCCCC2)cc1C	7.43% (inactive)
C[C@@H]1CCCCO[C@H](CN(C)Cc2ccccc2)[C@@H](C)CN([C@H](C)CO)C(=O)c2cc(NS(=O)(=O)c3ccc(Cl)cc3)ccc2O1	-0.347% (inactive)
O=C(Nc1ccccc1Cl)/C(Cl)=C(\Cl)S(=O)c1ccccc1 (centres undefined)	69.1% (active)
COc1ccc(C(=O)NC2=NCCS2)c(OC)c1	14.4% (inactive)
COc1cc2c(cc1OC)CN(CC(=O)Nc1ccc(F)cc1)CC2	9.89% (inactive)
O=C(Nc1ccc2c(c1)[C@@H]1C[C@@H](CC(=O)N3CCCCC3)O[C@@H](CO)[C@@H]1O2)NC1CCCCC1	1.38% (inactive)
Clc1cccc(-c2nc(NCC3CCCO3)c3ccccc3n2)c1 (centres undefined)	-0.333% (inactive)
CCN(CC)C(=O)C1=C(C)N(Cc2ccccc2)C(=O)C(CC(=O)NC(c2ccccc2)c2ccccc2)C1 (centres undefined)	2.92% (inactive)
CS(=O)(=O)N1CCN(C(=O)c2cc3ccccc3oc2=O)CC1	9.53% (inactive)
Cc1nc(SCc2ccc(F)cc2)c([N+](=O)[O-])[nH]1	2.2% (inactive)
C[C@H]1CN([C@@H](C)CO)C(=O)CCCn2cc(nn2)CO[C@@H]1CN(C)S(=O)(=O)c1cccc(C#N)c1	-4.24% (inactive)
O=C(COC(=O)c1ccc(S(=O)(=O)N2CCCCCC2)cc1)Nc1ccccc1C(F)(F)F	-10.6% (inactive)
COc1ccc(NC(=O)C(NC(C)=O)C(=O)NCc2ccccc2Cl)cc1 (centres undefined)	-2.84% (inactive)
CCOC(=O)c1cc(-c2sc(NC(=O)c3ccccc3)nc2C)n(Cc2ccccc2)n1	12.1% (inactive)
CC(=O)Nc1ccc2c3c(ccc([N+](=O)[O-])c13)CC2	3.38% (inactive)

Compound	inhibition
CSc1nnc2ccc(-c3ccc(C)cc3)nn12	2.32% (inactive)
CCCCN1C[C@H](c2ccc(Br)cc2)[C@@H](CC(=O)Nc2ccc(Br)cc2)C1=O	1.53% (inactive)
O=C(COc1ccc(S(=O)(=O)Nc2cccc(C(F)(F)F)c2)cc1)N1CCOCC1	5.55% (inactive)
COc1cccc2c1C(=O)c1c(O)c3c(c(O)c1C2=O)CC(O)(C(C)=NNC(=O)c1ccc(Cl)c(Cl)c1)CC3OC1CC(N)C(O)C(C)O1 (centres undefined)	70% (active)
CC(=O)Nc1ccc(C=Cc2ccc([N+](=O)[O-])cc2)cc1	-20.1% (inactive)
COc1cc(SC)ccc1C(=O)NNC(=O)C1COc2ccccc2O1 (centres undefined)	3.35% (inactive)
COC(=O)[C@@]1(C)[C@H]2C(=O)N(Cc3ccccc3)C(=O)[C@H]2[C@H]2CN=C(SCC3CC3)N21	-0.447% (inactive)
CCOC(=O)c1c(C)[nH]c2c1-c1ccccc1C(=O)C2=O	92.7% (active)
Cc1ccc(C2=C/C(=C\c3cccnc3)C(=O)O2)cc1	43.1% (active)
O[C@H]1C[C@H](c2ccc(Cl)cc2)N(Cc2cccs2)C[C@@H]1n1cc(C2CC2)nn1	1.65% (inactive)
CC[C@]1(C(=O)OC)[C@H]2C(=O)N(Cc3ccccc3)C(=O)[C@H]2[C@H]2CN=C(SCc3ccc(C#N)cc3)N21	61.8% (active)
C=CCOc1ccccc1CNn1c(C)n[nH]c1=S	-1.28% (inactive)
C[C@@H]1CN([C@@H](C)CO)S(=O)(=O)c2ccc(C#Cc3cccc(F)c3)cc2O[C@H]1CN(C)S(=O)(=O)c1cn(C)cn1	5.98% (inactive)
Cc1ccc([C@H]2C[C@H](O)[C@@H](n3cc(COC(=O)c4ccccc4)nn3)CN2CC2CCCCC2)cc1	4.84% (inactive)
Cc1nc2ccccc2c(C(=O)O)c1-c1ccccn1	3.33% (inactive)
Cc1cccc(-n2ncc3c(=O)[nH]c(SCC(=O)Nc4cc(C)on4)nc32)c1	-3.93% (inactive)
C[C@H](CO)N1C[C@H](C)[C@H](CN(C)C(=O)c2ccncc2)OCc2ccccc2-c2c(n(C)c3ccccc23)C1=O	2.77% (inactive)
COc1ccc(CN2C(=O)C(CC(=O)NCCCCc3ccccc3)CC(C(=O)N3CCOCC3)=C2C)cc1 (centres undefined)	-8.73% (inactive)
COc1ccc(-c2ccc(CN3C(CC(C)C)C(=O)N(Cc4cn(CC5CCCCC5)nn4)CCS3(=O)=O)cc2)cc1 (centres undefined)	17.4% (inactive)
CCCCCCc1cc2cc(-c3nnc(-c4ccccc4)o3)c(=O)oc2cc1O	52% (active)
COc1cccc(NC(=S)N(Cc2ccc(C)cc2)Cc2ccccn2)c1	-9.16% (inactive)
O=C(NC(Nc1nc2ccc([N+](=O)[O-])cc2s1)(C(F)(F)F)C(F)(F)F)c1ccccc1	56.9% (active)
CC1=C(C(=O)N2CCOCC2)CC(CC(=O)NCc2cccc3ccccc23)C(=O)N1CCC1=CCCCC1 (centres undefined)	-1.54% (inactive)

Compound	inhibition
CN(C)CCN(C(=O)C1CCCCC1)c1nc2cc3c(cc2s1)OCO3	0.636% (inactive)
CNS(=O)(=O)c1ccc2c(c1)[nH]c(=S)n2C	8.35% (inactive)
CC(=O)c1ccc(Oc2cc(C)nc(-n3nc(C)cc3C)n2)cc1	89.4% (active)
CCCCN(C(C)=O)c1ccc2c(c1)C1CC2CCN1Cc1ccccc1 (centres undefined)	2.88% (inactive)
C[C@@H]1CN([C@@H](C)CO)C(=O)CCCn2nncc2CO[C@@H]1CN(C)S(=O)(=O)c1ccc(-c2ccccc2)cc1	-1.13% (inactive)
COC(=O)c1sc(NC(=O)c2ccc(OC)cc2OC)nc1C	56.8% (active)
COC(=O)Cc1[nH]n(-c2nc3ccccc3s2)c(=O)c1C(C)=Nc1ccc(OC)cc1	59.5% (active)
C[C@@H]1CN([C@@H](C)CO)C(=O)c2cc(NS(C)(=O)=O)ccc2O[C@@H](C)CCCCO[C@H]1CN(C)C(=O)Nc1ccc2c(c1)OCO2	-2.68% (inactive)
C[C@H]1CN([C@@H](C)CO)C(=O)c2cc(C3=CCCCC3)cnc2O[C@@H]1CN(C)C(=O)Cc1ccccc1	5.28% (inactive)
O=C(C1CC1)N1N=C(c2ccc(Br)cc2)CC1(O)C(F)(F)F (centres undefined)	48.3% (active)
NC(=S)NN=Cc1ccc(OC(=O)COc2cc(Cl)c(Cl)cc2Cl)cn1	12.2% (inactive)
Nc1nnn(CC(=O)N/N=C/c2ccc(O)cc2)n1	-8.43% (inactive)
C[C@H]1CN([C@@H](C)CO)S(=O)(=O)c2ccc(-c3cccc(F)c3)cc2O[C@@H]1CN(C)C	-3.16% (inactive)
CC1(C)C2CCC1(C)C(OC(=O)c1ccc(O)cc1)C2 (centres undefined)	-2.13% (inactive)
COc1ccc(-c2cn3ccc(C)cc3n2)cc1	48.2% (active)
CCOc1ccc(NS(=O)(=O)c2ccc(C(=O)NCC3CCCO3)cc2)cc1 (centres undefined)	-2.59% (inactive)
COc1ccc(C(=O)NCC2CCCO2)cc1S(=O)(=O)NCc1ccc(Cl)cc1 (centres undefined)	-0.644% (inactive)
O=C(Nc1ccc(N2CCN(C(=O)c3cccs3)CC2)cc1)c1cccnc1Cl	6.16% (inactive)
CCOC(=O)c1c(C)[nH]c(C)c1S(=O)(=O)NCCCc1ccco1	-0.931% (inactive)
C[C@@H]1CN([C@H](C)CO)C(=O)CCCn2nncc2CO[C@@H]1CN(C)C(=O)OCc1ccccc1	3.33% (inactive)
O=C(CSc1c2c(nc3ccc(Cl)cc13)CCCC2)NCc1ccco1	19.1% (inactive)
O=C(COc1ccc(Cl)cc1Cl)N/N=C/c1ccccn1	19.3% (inactive)
O=C(c1ccccc1)N1CCN(c2cc(-c3ccccc3)nc3cc(-c4cccc(Cl)c4)nn23)CC1	-2.14% (inactive)

Compound	inhibition
CC[C@]1(C(=O)OC)[C@H]2C(=O)N(Cc3ccccc3)C(=O)[C@H]2[C@H]2CN=C(SCc3ccc(Cl)cc3)N21	87.9% (active)
O=C(N/N=C/C=C/c1ccco1)c1cccs1	-24.5% (inactive)
C[C@H](O)[C@@H]1C(=O)N2CCc3c([nH]c4ccccc34)[C@@H]2C[C@@H]1N(C)C(=O)Nc1ccc(F)cc1	3.72% (inactive)
CC(C)=CCc1ccc(O)c(=O)cc1C(C)C	52.9% (active)
Cc1nc2ccccc2nc1CC(O)(c1ccccc1)c1ccccc1	-2.04% (inactive)
CC1C(=O)N(Cc2cn(CC3CCCCC3)nn2)CCS(=O)(=O)N1Cc1ccc(-c2cccc(N(C)C)c2)cc1 (centres undefined)	6.34% (inactive)
COc1ccc(CNc2nccs2)cc1	8.57% (inactive)
CCN(C(=O)Nc1cccc2ccccc12)c1ccccc1	2.61% (inactive)
CC(C)(C)N(Cc1ccccc1)C(=O)c1ccncc1	11.5% (inactive)
CSc1ncnc2c1ncn2CCCNCC1CCCCC1	3.66% (inactive)
O=C(O)C(=Cc1ccc([N+](=O)[O-])cc1)CCc1ccccc1	2.53% (inactive)
O=C(CSc1ncnc2sccc12)NC1CCS(=O)(=O)C1 (centres undefined)	5.19% (inactive)
Cc1ccc(S(=O)(=O)/N=C2\C=C(NS(=O)(=O)c3ccc(C)cc3)C(=O)c3ccccc32)cc1	-0.482% (inactive)
COc1ccc(S(=O)(=O)N2CCC(C(=O)NCCC(=O)Nc3ccccc3OC)CC2)cc1	1.21% (inactive)
C/C(=N\NC(=O)c1ccccc1F)c1ccccn1	48.6% (active)
C[C@H]1Cn2cnc(C(=O)N[C@@H](Cc3c[nH]c4ccccc34)C(=O)OC(C)(C)C)c2C(=O)N1	-25.3% (inactive)
CC1(C2CC2)NC(=O)N(CC(=O)N2CCN(c3ccccc3F)CC2)C1=O (centres undefined)	-9.22% (inactive)
COc1ccc(CNc2ncnc3ccccc23)cc1	41.7% (active)
NC(=O)CSc1nnc(-c2cccc(S(=O)(=O)N3CCOCC3)c2)o1	1.36% (inactive)
Cc1ccc(OCCCC(=O)Nc2ccc3c(c2)OCCO3)cc1	8.28% (inactive)
